Assay results taken from ChEMBL document CHEMBL4513216, “Probing the Open Global Health Chemical Diversity Library for Multistage-Active Starting Points for Next-Generation Antimalarials” (ACS Infect Dis, 2020).
Hit rate of the full screen: of about 69,000 compounds, about 8,600 (12%) showed an effect of 50% or more. This excerpt belongs to a sample that is enriched for strong results.

tested on: Plasmodium berghei; assay: Screen against P. berghei liver stage (PbLuc), transformed with Luciferase, at 10uM; format: functional, HepG2; settings: tested at 10 uM

Structure (SMILES)	INHIBITION
Cn1c(C(=O)Nc2nc[nH]n2)cc2ccccc21	41.9%
Cc1ccc(C2(O)CCN(Cc3nc(C)n4ccccc34)CC2)nc1	26.1%
CSc1ncccc1C(=O)NCc1ccc(N(C)C)cc1	-25.1%
c1ccc2sc(N3CCN(c4ncnc5c4CCC5)CC3)nc2c1	79.9%
CCC1CCCN(S(=O)(=O)c2cnc3onc(C)c3c2)C1 (stereo unspecified)	9%
CN1CCN(C2COC3(CCN(Cc4ccsc4)CC3)C2)CC1 (stereo unspecified)	54.4%
COc1ccc(NC(C)=O)c(N2CCN(C(C)=O)CC2)n1	80.1%
COc1c(C2CCCN2c2ncnc3sccc23)c(C)nn1C (stereo unspecified)	40%
CCC1CN(C(=O)NCCOc2ccc3c(c2)OCO3)CCO1 (stereo unspecified)	30.2%
N#Cc1cccc(N2CCC(CO)(CCOc3ccccc3)CC2)n1	17.4%
O=C(CCN1CCOC(CNc2cccnn2)C1)NC1CCCCC1 (stereo unspecified)	9.64%
COc1no[n+]([O-])c1-c1ccccc1	63.5%
Cc1cccc(CN2C[C@@H]3CN(Cc4ccoc4)CCO[C@@H]3C2)n1	23.3%
O=C(c1cc(C2CCCCC2)no1)N1C[C@H]2CC(O)C[C@H]2C1 (stereo partly specified)	-15.1%
O=C(c1c2c(N3CCCC3)ncnc2n2ccccc12)N1CCCC1	47.4%
c1ccc(COC[C@H]2CC[C@H]3[C@H](CCN3Cc3cccs3)O2)nc1	49.7%
COCCN1CCC(CN(C)c2nc3c(s2)c(C)nn3C)C1 (stereo unspecified)	48.5%
COCC(=O)N1CCOC(c2ccc(N(C)C)cn2)C1 (stereo unspecified)	50.1%
CN1CCC(N(C)CCC(=O)N2CCN(Cc3cccc(F)c3)CC2)C1 (stereo unspecified)	-0.991%
COc1ccc(-c2nc(CCNC(=O)NC3CCC(O)CC3)co2)cc1 (stereo unspecified)	50.6%
Cc1ccc(C)c(C(=O)N2CCN(C(=O)Cc3ccccn3)CC2)c1	29.7%
Cc1cc(CN2CCN(C(=O)NCc3ccoc3)CC2)no1	-7.35%
COCCN(Cc1nccs1)c1nc2c(s1)c(C)nn2C	22%
CC1CCN(S(=O)(=O)N2CCc3sccc3C2)CC1	19.7%

Structure (SMILES)	INHIBITION
Cc1cnc(C(=O)N2C[C@@H](NS(C)(=O)=O)[C@@H]3OCCC[C@@H]32)cn1	35.7%
COc1ccc(C2Nc3ccccc3N=C3CNC(=O)C32)cc1OC (stereo unspecified)	10.4%
CC(C)C(=O)NC(Cc1cc(N(C)C)nc(C2CC2)n1)c1ccccc1 (stereo unspecified)	45.9%
CC(C)(CO)N1CCN(S(=O)(=O)CCCF)CC1	-15.565%
COCc1nc(NC(C)Cc2cc(C)n[nH]2)c2cnn(C)c2n1 (stereo unspecified)	25.4%
O=C(CCCc1ccccn1)Nc1cccc(N2CCCNC2=O)c1	11.2%
COc1cccc2ccn(CC(=O)NCCC(C)C)c12	9.04%
CCn1cnnc1CNS(=O)(=O)N1CCCC1c1ccco1 (stereo unspecified)	-120%
Cc1cc(C)n(CC2CCCN2C(=O)c2ccnc(N(C)C)c2)n1 (stereo unspecified)	3.73%
O=C(C1CCOC1)N1CCN(CC(F)(F)F)c2ccccc21 (stereo unspecified)	34.2%
COCCN1CCN(C)C2(CCN(C(=O)c3ccnnc3)CC2)C1=O	39.4%
Cc1cccc(CN2C(=O)CCC23CCN(c2ccccn2)CC3)n1	-11%
O=C(c1cc2c(s1)CCC2)N1CCCC1Cn1cccn1 (stereo unspecified)	-18.8%
CC(NC(=O)NCCCn1cncn1)c1ccc2c(c1)OCCO2 (stereo unspecified)	21.8%
COC(=O)C(C)(C)NC(=O)c1cc(COc2ccccc2OC)[nH]n1	-3%
COC(C(=O)N1CCCN(Cc2cscn2)CC1)c1ccccc1 (stereo unspecified)	54.3%
N#Cc1ccc(N2CCC3(CC2)CC(N2CCOCC2)CO3)cc1 (stereo unspecified)	73.2%
CC(NC(=O)c1ccc(=O)n(C)c1)c1ccccc1-n1cccn1 (stereo unspecified)	53.8%
O=C(c1ccsc1)N1CCC2(CCN(Cc3ccccn3)C2=O)C1 (stereo unspecified)	-5.08%
COc1ccc(C(CNC(=O)Nc2cc(C)nn2C)N(C)C)cc1 (stereo unspecified)	9.383%
Cc1cc(N2CCC(N(C)C(=O)c3ccccc3F)CC2)nc(C)n1	56.1%
O=C(O)c1cc(C=Cc2ccc3ccccc3c2)ncn1	-57%
c1cncc(OCc2noc3c2CN(Cc2ccsc2)CC3)c1	56.1%
O=C(O)c1ccc(CC2CCN(Cc3ccc(-c4cc[nH]n4)o3)C2)cc1 (stereo unspecified)	67.8%

Structure (SMILES)	INHIBITION
O=C(C1CCOCC1)N1C[C@@H]2CN(Cc3ccsc3)CCO[C@@H]2C1	22.9%
CCC(=O)CNC(=O)CCn1nc2ccccn2c1=O	69.8%
NC(=O)CC1CCN(Cc2ccccc2OCC(F)(F)F)CC1	16.1%
COc1ccc(OCCNC(=O)CN(C)Cc2nnc(C)n2C)cc1	-10.8%
CN(C)C(=O)[C@H]1CO[C@H]2CCN(c3ncc(F)cn3)C[C@H]2C1	34.2%
O=S(=O)(CCNCCn1cccn1)c1ccccc1	19.8%
O=c1n(Cc2cccc(F)c2)nc2ncccn12	-31.7%
CN1CCC2(CC1)Cc1ccccc1CN(C(=O)CN)C2	29.2%
Cc1nc(CNC2CCc3nc(C(C)C)nn3C2)oc1C (stereo unspecified)	75.2%
COCCN(C(=O)c1ccn(-c2ccc(OC)cc2)n1)C(C)C(N)=O (stereo unspecified)	0.0996%
Cn1cc(C(=O)NCc2cncc3c2CCN(S(C)(=O)=O)C3)cn1	38.5%
CN(C(=O)c1ccc(S(=O)(=O)NC(C)(C)C)cc1)C1(C#N)CCC1	50.4%
O=C(C1CC1)N1CCCCCC1C1CCN(c2ncccn2)CC1 (stereo unspecified)	22.3%
CCc1ccc(CN2CCC(CNC(=O)c3ccc(C)nc3)C2)nc1 (stereo unspecified)	-16.8%
COC(=O)CCn1ccc(=O)c2cc(OC)ccc21	-80.3%
Cc1cc(CNC2(CO)CCOCC2)ccc1Br	18.6%
Cc1cc(NC(=O)CNC2CCc3nc(C(C)C)nn3C2)no1 (stereo unspecified)	-7.31%
COc1ccc(C(C)n2ccnc2-c2cc3n(n2)CCCNC3)cc1F (stereo unspecified)	-2.34%
OCCN(Cc1ccno1)Cc1cc(Br)ccc1F	25.3%
COc1cccc(S(=O)(=O)N2CCCc3c(OC)nn(C)c3C2)c1	18.5%
Cc1ccc(S(=O)(=O)NC(=O)C2(c3ccccc3)CCC2)c(C)c1	21.1%
O=C(NCc1ccco1)[C@@]12CCO[C@@H]1CCN(CCN1CCCC1)C2	22.4%
O=C(Nc1cnn(CC(F)F)c1)c1cccc(-n2cnnn2)c1	20.6%
